# Measurements published in publication PMC5540273 (PLoS ONE, 2017).
# Experiments:
# Settings in all cases: concentration: 1 μM, replicates: in singlicate; n = 1
# SGK = tested on: SGK
# SIK2 = tested on: SIK2
# SIK = tested on: SIK
# SLK = tested on: SLK
# SNARK = tested on: T1, SNARK
# T1 construct: gene NUAK2
# SNRK = tested on: SNRK
# SRC = tested on: SRC
# SRMS = tested on: SRMS
# SRPK1 = tested on: SRPK1
# SRPK2 = tested on: SRPK2
# SRPK3 = tested on: SRPK3
# STK16 = tested on: STK16
# STK33 = tested on: STK33
# STK35 = tested on: STK35
# STK36 = tested on: STK36
# STK39 = tested on: STK39
# SYK = tested on: SYK
# SgK110 = tested on: SgK110
# TAK1 = tested on: T2, TAK1
# T2 construct: gene MAP3K7
# TAOK1 = tested on: TAOK1
# 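Also: KINOMEscan kinase panel screen.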
SMILES,%Inh (SGK) [%],%Inh (SIK2) [%],%Inh (SIK) [%],%Inh (SLK) [%],%Inh (SNARK) [%],%Inh (SNRK) [%],%Inh (SRC) [%],%Inh (SRMS) [%],%Inh (SRPK1) [%],%Inh (SRPK2) [%],%Inh (SRPK3) [%],%Inh (STK16) [%],%Inh (STK33) [%],%Inh (STK35) [%],%Inh (STK36) [%],%Inh (STK39) [%],%Inh (SYK) [%],%Inh (SgK110) [%],%Inh (TAK1) [%],%Inh (TAOK1) [%]
CSc1ccc(-c2cc3ncnc(SCC(=O)O)c3s2)cc1,0,0,25,0,0,0,0,0,0,100,0,2,8,0,0,0,15,0,18,0
NS(=O)(=O)c1cccc(-c2ccc3ncc(N4CCOCC4)nc3c2)c1 [GSK1535721],9,0,0,2,1,0,0,6,0,0,0,16,0,0,5,1,0,1,16,14
Cc1nnc(-c2ccc(C)c(-c3ccc(C(=O)Nc4ccc(NS(C)(=O)=O)cc4)cc3)c2)o1 [GW702865],2,0,0,0,1,0,0,2,23,34,3,0,0,0,24,14,33,4,4,0
Nc1nc(-c2ccc3c(N)n[nH]c3c2)cc(N2CCCC2)n1 [GSK2227430],0,0,0,0,3,0,0,0,4,0,0,8,0,0,0,0,0,0,0,0
NCC(NC(=O)c1cc(-c2cn[nH]c2)c(-c2ccnc3[nH]ccc23)s1)c1ccccc1.O=C(O)C(F)(F)F.O=C(O)C(F)(F)F (stereo not drawn) [GSK1325775],74,0,0,0,92.2,0,0,0,81,22,37,46,79,0,0,9,0,66,78,91.9
Cc1cccc(Cn2ccn3c(=O)cc(N4CCOCC4)nc23)c1 [GSK2297542],0,0,3,22,3,0,24,11,11,0,0,61,0,0,0,0,22,0,13,0
Cn1cc(-c2ccc3c(c2)CCN3C(=O)Cc2ccccc2Cl)c2c(N)ncnc21 [GSK2608885],0,52,96.4,99.2,89,0,99.1,98.4,56,0,0,34,18,95.9,100,1,51,0,5,50
Cc1cccc(-c2nc(Nc3ccc4ncsc4c3)c3ccccc3n2)n1 [GW867588],5,0,10,7,6,0,7,8,0,0,9,12,57,2,7,4,18,5,15,23
c1ccc(-c2cc(-c3c[nH]nc3-c3ccccn3)ccn2)cc1 [GW576604],0,0,0,0,0,0,0,0,24,9,0,0,8,0,0,2,6,0,16,0
Fc1ccc(-c2ncn(CCCN3CCOCC3)c2-c2ccccn2)cc1 [SB-211742],0,0,11,23,0,0,0,0,0,60,3,0,7,0,0,0,17,16,0,0
Fc1ccc(-c2nn3c(OCC(F)(F)F)cccc3c2-c2ccncc2)cc1 [GW514784],15,0,0,0,0,0,0,0,29,0,0,3,0,0,0,3,1,0,6,0
CC(C)Oc1ccc2c(-c3ccnc(Nc4ccc(N5CCN(C)CC5)cc4)n3)cnn2n1 [GW696155],88,83,79,10,99.6,23,66,0,85,54,79,98.8,81,45,70,89,10,29,56,76
COCCNC(=O)c1ccc(-c2cc(C(=O)NC3CC3)cc(F)c2C)cc1 [GW868318],36,0,6,0,16,16,23,24,7,0,20,0,10,0,2,16,1,21,14,29
O=c1cc(N2CCOCC2)nc2n(Cc3cccc4ccccc34)ccn12 [GSK2333389],0,0,0,0,0,0,0,0,29,0,0,0,0,2,0,0,2,0,0,0
CN1c2ccc(NCc3ccc(F)cc3)cc2-c2c(cnn2C)S1(=O)=O,5,11,0,0,0,0,3,0,0,0,0,0,0,0,0,0,8,67,0,0
